The values that follow come from PubChem BioAssay AID2732 (Emory University Molecular Libraries Screening Center, 2010).

The whole screen tested about 220,000 compounds, of which about 8,200 (3.7%) were called active. The entries come from a sample that favours actives as a whole. Unmarked numbers belong to inactive results.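 How the source made its calls: active means compounds that reduced the stress-induced luciferase reporter signal by more than about 70% of percent inhibition (limit read from the data); inactive means the rest.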

The test can be described thus: inhibitors of CHOP promoter induction, primary screen, cell-based, unfolded protein response, luciferase reporter (AID 2732).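 Further: 0% = tunicamycin plus vehicle and 100% = wells without tunicamycin.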 The note with it: CHO-K1 CHOP-promoter luciferase, tunicamycin-induced, 15-18 h; at 10 µM; stronger effect = higher value. A general note: In a reporter assay the amount or activity of a reporter protein is the signal.
What is called inhibition is the relative decrease from the control value, in per cent. As for `COc1ccc(NC2=CC(=S)NC(C)(C)C2)cc1`, the inhibition was 0.78%. Take `CCOC(=O)CN(C(=O)COc1nc(-c2ccccc2)cc(C)c1C#N)c1ccc(F)cc1`: the inhibition is 5.71%. As to `N=c1c2c(-c3ccccc3)c(-c3ccccc3)oc2ncn1Cc1ccco1`, the inhibition was 92.2% (active). On to `CCOC(=O)c1ccc(N2C(=O)CC(N3CCN(C(=O)c4ccccc4)CC3)C2=O)cc1` (stereo not given), for which the inhibition is 14.7%. With `O=S(=O)([N-]c1nc2ccccc2nc1-[n+]1ccc(Cc2ccccc2)cc1)c1ccc(Br)s1`, the inhibition was 21.4%.

With `N#Cc1ccc(C(=O)Nc2nc(-c3cccs3)c(C(=O)C(F)(F)F)s2)cc1`, the inhibition is 74.7% (active). The value for `Cc1ccc(N2NC(=O)/C(=C/C=C/c3ccco3)C2=O)cc1C` was 5.23%; that for `Cc1ccc(Nc2nc(N)nc(CSc3nnc(C)s3)n2)cc1` was -43.6%. In the case of `Cc1coc2cc3oc(=O)c(CCC(=O)O)c(C)c3cc12` it was -3.28%. Turning to `CC(C)CCN1NC2(CCC(C)CC2)NC1=S` (stereo not given), the inhibition is -10.5%.

As to `CC(Nc1nc(N2CCOCC2)nc2ccccc12)c1ccccc1` (stereo not given), the inhibition is 16.9%. For the compound `Cc1ccc(-n2ncc3c2ncn2nc(-c4ccco4)nc32)c(C)c1`, the inhibition was 105% (active). `Cc1nn(Cc2ccc(Cl)cc2)c(Cl)c1/C=N/NC(=O)c1cccnc1`: the inhibition is -12.2%. For the compound `Clc1cccc(N=C2NN=C(c3ccc4c(c3)OCCO4)CS2)c1`, the inhibition was 10.5%. In the case of `CCc1c(C)sc(NC(=O)/C=C/c2ccc3c(c2)OCO3)c1C(=O)OC` it was 1.72%; in that of `N#Cc1ccccc1NC(=O)COc1c(Br)cc(Br)c2cccnc12`, 88.1% (active); in that of `CNC1(c2nnnn2-c2c(C)cccc2C)CCOC(C)(C)C1` (stereo not given), 1.67%. Turning to `CC(C)(C)N1CC(c2nc3ccccc3n2Cc2ccc(F)cc2)CC1=O` (stereo not given), the inhibition was -17.7%. With `O=C(CSc1nc2ccccc2s1)Nc1ccc(C(=O)O)cc1`, the inhibition is -1.84%. For `CC(C)(C)c1ccc(CCC2OCC(CN3CCOCC3)O2)cc1` (stereo not given), the inhibition was 3.73%. Consider `O=C1CC2(CC(c3ccc(Cl)cc3)=NO2)C(=O)N1c1ccccc1` (stereo not given), for which the inhibition is 18.6%. As to `CCOC(=O)C1C(c2ccc(OC)c(OC)c2)c2c([nH][nH]c2=O)CC1(C)O` (stereo not given), the inhibition is 3.71%. Consider `Cc1ccc(C(=O)OC2CCCN(C)C2)cc1` (stereo not given), for which the inhibition was 7.84%. The value for `Cc1ccc(C2=NN(C)c3nc4ccccc4n3C2)cc1` was 86.3% (active); that for `CC(=O)NCC(O)c1ccc([N+](=O)[O-])cc1` (stereo not given) was 5.99%.

For `CCOC(=O)c1sc(=S)n2c1[nH]c(=O)c1ccc(C(=O)OC)cc12`, the inhibition was 90.7% (active). The value for `CNC(=O)c1csc(Cc2c(Cl)sc3ccc(Cl)cc23)n1` was 30.4%; that for `CCN(CC)CCCN=Cc1c(O)n(-c2ccc(C)cc2)c(=O)c2ccccc12` was 6.14%. Regarding `CCOC(=O)CSc1nccc(N(C)C)c1C#N`, the inhibition was 74% (active). The value for `CC(C)S(=O)(=O)c1csc(NC(=O)Nc2ccc(Cl)cc2)c1Cl` was -24.8%; that for `COc1cccc(NC(=O)c2ccc(S(=O)(=O)N(C)C)cc2)c1` was -15.2%; that for `Cc1nc(SCC(=O)c2ccccc2)c([N+](=O)[O-])[nH]1` was 7.53%. In the case of `O=c1c(-c2ccccc2)coc2cc(O)ccc12`, the inhibition is 15.5%. For `CC(C)Oc1ccc(CCC(=O)NNC(=S)NCc2ccccc2)cc1`, the inhibition is 6.72%.

On to `Cc1cccc(-n2c(N)c(C(=O)N3CCN(C)CC3)sc2=S)c1`, for which the inhibition is -3.45%. For the compound `COc1cccc(Nc2nnc(SCC(=O)N3CC(=O)Nc4ccccc43)s2)c1`, the inhibition is -4.27%. As for `Cc1cc2cc(CN(Cc3cccs3)Cc3nnnn3CC3CCCO3)c(=O)[nH]c2cc1C` (stereo not given), the inhibition is 20.8%. For `S=c1[nH]nc(-c2ccco2)n1/N=C/c1ccccc1`, the inhibition was 13.8%.

Consider `COc1ccc(S(=O)(=O)N2CCCC2)c(C)c1C`, for which the inhibition was 31.7%. Consider `O=C(Nc1nnc(-c2ccco2)o1)c1ccc(S(=O)(=O)N2CCOCC2)cc1`, for which the inhibition was 13.2%.

For the compound `Cn1c(=N)n(CC(O)c2ccccc2)c2ccccc21` (stereo not given), the inhibition was 14.2%. With `CCOC(=O)c1c(-c2cccc(N)c2)cn2ccccc12`, the inhibition was 20%.

Turning to `c1ccc(Nc2nc(-c3ccncc3)cs2)nc1`, the inhibition was 56.5%. As to `CC1=NOC(=O)/C1=C\c1ccccc1`, the inhibition was -18.4%. The value for `COc1ccc(C(=O)O/N=C(\N)Cc2ccc(Cl)cc2Cl)cc1OC` was 60.4%; that for `Cc1cc(C(=O)Nc2c(C)n(C)n(-c3ccccc3)c2=O)cs1` was 23.5%; that for `S=c1[nH]c2ccccc2c2ccccc12` was -2.18%. With `CCOC(=O)C1=C(C)NC(=O)NC1c1ccccc1` (stereo not given), the inhibition was 5.41%. In the case of `Brc1ccc(-c2nn[nH]n2)cc1`, the inhibition was 6.83%.

For `O=C(N/N=C/c1ccc(OCc2ccccc2)cc1)c1ccc(O)cc1`, the inhibition is -37.6%. On to `Cc1ccc(Nc2nc(CSc3nnnn3-c3ccccc3)cc(=O)[nH]2)cc1`, for which the inhibition was 81.8% (active). For `Cc1cccc(C)c1NC(=O)CSc1ccc([N+](=O)[O-])cn1`, the inhibition is -10.4%.

For the compound `COc1cc(/C=N/O)cc(Br)c1OCc1cccc(Cl)c1`, the inhibition is 108% (active). With `O=C(NCc1cc(C(F)(F)F)cc(C(F)(F)F)c1)C1CC(c2cccc(F)c2)=NO1` (stereo not given), the inhibition is 20.1%. For `CNc1nc(Nc2ccc(C)c(Cl)c2)nc(N)c1[N+](=O)[O-]`, the inhibition is 81.6% (active). For the compound `Cc1ccsc1C(=O)OCC(=O)c1cc(C)n(CC2CCCO2)c1C` (stereo not given), the inhibition is 77.8% (active). On to `Cc1cc(N2CCN(c3ccc(F)cc3)CC2)n2ncnc2n1`, for which the inhibition was 1.35%. Regarding `CCOc1c(Nc2cccc(Cl)c2)c(=O)c1=O`, the inhibition is 18.3%. `Cc1ccc(C)c2[nH]c(=O)c(CN(Cc3cccnc3)C(=S)NCc3ccco3)cc12`: the inhibition is 2.47%. The value for `O=C(NCCc1c[nH]c2ccc(Cl)cc12)c1ccc([N+](=O)[O-])cc1` was -3.24%; that for `Nc1ccccc1SC(C[N+](=O)[O-])c1ccccc1` (stereo not given) was 46.3%; that for `CCCN(CCC)S(=O)(=O)c1ccc(C(=O)N2CC3CCC(CC3)C2)cc1` was 5.98%.

As for `COCCN(CCOC)S(=O)(=O)c1ccc(C(=O)Nc2nc3c(s2)CCc2ccccc2-3)cc1`, the inhibition was 82.3% (active).

For `Cc1ccc(Nc2cc(C)nc3c(C)ccc([N+](=O)[O-])c23)cc1`, the inhibition is 71.4% (active). For the compound `CCOC(=O)c1[nH]c2c(c1-c1ccccc1)C(=O)CC(c1ccc(Cl)cc1)C2` (stereo not given), the inhibition is 80.8% (active). As to `COC(C[C@H](O)CC(=O)COCc1ccccc1)OC`, the inhibition was 17.8%. With `Cc1ccc2nc(Nc3ccccc3O)nc(-c3ccccc3)c2c1`, the inhibition was 85.7% (active). Regarding `CC(=O)NC(Cc1ccccc1)C(=O)NC1CCN(c2ncccc2[N+](=O)[O-])CC1` (stereo not given), the inhibition was 19.6%. Take `C/C=C(/C)C(=O)O[C@@H]1c2cc3c(c4c2[C@@]2(CO4)C(=O)C(OC)=C(OC)C=C2C[C@@H](C)[C@H]1C)OCO3`: the inhibition is 2.19%. Regarding `FC(F)(F)c1cc(-c2cccs2)nc(NCc2ccco2)n1`, the inhibition is 52.2%. On to `CCOc1ccc(N=C2NC(=O)S/C2=C\c2ccc(O)cc2)cc1`, for which the inhibition is 64.1%. Consider `CCOC(=O)c1ccc2c(c1)nc(SCC(=O)NC(C)C)n2CC`, for which the inhibition was 76% (active).

For `Cn1c(S(=O)(=O)O)nc2ccccc21`, the inhibition was 10.4%. In the case of `CCCCc1nc(NCCN)c(C#N)c2c1CSC(C)(C)C2` it was 101% (active); in that of `C=CCNC(=O)c1ccc2c3n(nc2c1)-c1ccc(C)cc1CO3`, -2.7%; in that of `C/C(=N/NC(=O)CC(=O)N/N=C(\C)c1ccc([N+](=O)[O-])cc1)c1ccc([N+](=O)[O-])cc1`, -0.51%. As to `Cc1nn(CC(=O)N/N=C/c2ccc(F)cc2)c(C)c1[N+](=O)[O-]`, the inhibition is -4.46%. With `C=CCN(CC=C)S(=O)(=O)c1ccc(C(=O)Nc2nc3c(s2)CCc2ccccc2-3)cc1`, the inhibition was 71% (active).

Consider `O=C(CN1CCN(Cc2ccccc2)CC1)NC(c1ccccc1)c1ccccc1`, for which the inhibition was -8.53%.

Turning to `Cc1cccc(C2C3=C(CCCC3=O)N=C3c4ccccc4C(=O)C32)c1` (stereo not given), the inhibition is 19.4%. In the case of `CC(C)(C)NC(=O)NC(=O)COC(=O)CCC1CCCCC1` it was 80.2% (active); in that of `N#CCCCn1c(O)c(N=NC(=O)C(O)c2ccccc2)c2ccccc21` (stereo not given), 11.1%; in that of `CCOC(=O)N1CCN(C(=O)c2ccc(S(=O)(=O)c3ccc(C)cc3)c(NC(C)=O)c2)CC1`, 33.2%.

`COC(=O)c1cc(C)sc1NC(=O)CC1Nc2ccccc2NC1=O` (stereo not given): the inhibition was 51.1%.

Consider `CC(=O)OCCOCn1cnn2c(=O)c(Br)c(C)nc12`, for which the inhibition is 7.79%. In the case of `Cc1ccc(-n2[nH]c(C)c(/C=N/NC(=O)c3cccc([N+](=O)[O-])c3)c2=O)cc1C` it was 85.8% (active). As to `COC(=O)c1scc(C)c1NC(=O)CSc1ccc(Cl)cc1`, the inhibition is 16.3%. As for `Cc1cc(NC(=O)CN2CCCC(C)C2)n(-c2nc3ccccc3s2)n1` (stereo not given), the inhibition is 52.1%. As for `Cc1nc2cc3c(cc2s1)OCO3`, the inhibition is 14%.

Take `C=CCn1cc(-c2cccc(C(F)(F)F)c2)cc(C#N)c1=O`: the inhibition was 5.76%. Regarding `O=C(O)CCCCCCCCCC[n+]1ccccc1`, the inhibition is -11.5%. As to `O=C(Nc1ccccc1)/C(=C/c1ccc([N+](=O)[O-])cc1)NC(=O)c1ccccc1`, the inhibition was 51.8%.

Take `Cc1csc(/N=C/N(C)C)c1C#N`: the inhibition is 11.2%.

As to `CCCc1nc(NCc2ccc3c(c2)OCO3)c2nnn(Cc3ccccc3Cl)c2n1`, the inhibition is 70.4% (active). Consider `O=C(Nc1ccc(N2CCOCC2)nc1)c1c(F)cccc1F`, for which the inhibition is -6.02%.
